Screens as filed in PubChem BioAssay.
Compounds with a hit are over-represented: about 15% of the library has one in this group of screens.
Pf growth 96h: Primary qHTS for delayed death inhibitors of the malarial parasite plastid, 96 hour incubation | P. falciparum luciferase reporter growth, 96 h | Potency, µM (titrated, usually from 28.7 µM), for inactives: at the highest dose activity change, negative = inhibition, hits mostly inhibitors | 320,000 compounds, 6.9% hits | AID 504834, 2011; also: potency is read from the fitted curve at half-maximal effect; % is scaled to controls: 0 for no effect and ±100 for the full control effect
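Delayed-death screen, second-generation endpoint: infected erythrocytes, 2% hematocrit, 0.05% parasitemia final; 96 hours at 37 C, 5% CO2; luciferase detection reagent; luminescence decrease equals reduced growth.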
Sm TGR block: qHTS Assay for the Inhibitors of Schistosoma Mansoni Peroxiredoxins. 360,000 compounds, 3% hits. AID 485364, 2010. purified TGR, DTNB reduction, TNB absorbance 405 nm. Potency, µM (highest dose often 114 µM), for inactives: top-dose activity change, negative = inhibition, hits mostly inhibitors; also: potency is read from the fitted curve at half-maximal effect; % is scaled to controls: 0 for no effect and ±100 for the full control effect; nearly all actives have a fitted effect of over 60% in size
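First, TGR (20 nM dispensed) and NADPH were mixed with compound. Second, a 15 min room-temperature incubation followed. Third, further NADPH and then DTNB were added to start the reaction. Finally, TNB absorbance was monitored kinetically.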
HCV inhibitor: qHTS Assay for Inhibitors of Hepatitis C Virus (HCV); Huh7.5.1 HCVcc-Cre infection, luciferase reporter, 44 h; Potency, µM (doses to about 41.8 µM), for inactives: at the highest dose activity change, negative = inhibition, hits mostly inhibitors; 340,000 compounds, 3.4% hits; also: potency is read from the fitted curve at half-maximal effect; % is scaled to controls: 0 for no effect and ±100 for the full control effect
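Luciferase read-out (15 sec integration) after a 15 min room-temperature substrate step quantifies HCVcc-Cre infection. Cells, 1,000 per well, had compound added 4 h post-plating, then virus at ~0.5 moi, and were cultured 44 h.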
HCMV antiviral: qHTS Assay for inhibitors of the human cytomegalovirus (HCMV). activity change, negative = inhibition, % at 57.5 µM. 410,000 compounds, 4.5% hits. HFF cells, HCMV-luciferase reporter, 72 h; active compounds read low; in the data active = activity change below about -60%; inconclusive = no clear call, values can overlap the other calls; inactive = above about -39%; also: % is scaled to controls: 0 for no effect and ±100 for the full control effect
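Luciferase read-out from HCMV-luciferase-infected HFFs (MOI 1 PFU/cell) 72 h post infection at 37C; compounds added after 16 h cell attachment; activity normalized between buffer-only basal and Salinomycin (10uM) inhibitor controls.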
Pf growth 48h: Primary qHTS for delayed death inhibitors of the malarial parasite plastid, 48 hour incubation; P. falciparum luciferase growth in erythrocytes, 48 h; Potency, µM (highest dose often 28.7 µM), inactives show at the top dose activity change, negative = inhibition, actives largely listed as inhibitors; 310,000 compounds, 5.9% hits; also: potency is read from the fitted curve at half-maximal effect; % is scaled to controls: 0 for no effect and ±100 for the full control effect
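A one-generation exposure of luciferase-tagged malaria parasites in RPMI 1640/Albumax erythrocyte culture, 37 C and 5% CO2. Inhibition is inferred from decreased luminescence after adding detection reagent.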
SARS PLP yeast: qHTS of Yeast-based Assay for SARS-CoV PLP; 330,000 compounds, 0.19% hits; S. cerevisiae expressing SARS-CoV PLpro, growth rescue; Potency, µM (titrated, usually from 32.9 µM), for the others: at the top dose activity, positive = growth rescue, usual class: activators; calls by dose curve; also: potency is read from the fitted curve at half-maximal effect; 0% is about no effect; nearly all actives have a fitted effect of over 55% in size
CLK4 cf ADPGlo: Confirmaiton Assay for Inhibitors of CDC-like Kinase 4 (ADP-Glo Assay); Potency, µM (series often up to 80 µM), for the others: top-dose activity, negative = inhibition, most hits filed as inhibitors; recombinant Clk4, RS peptide, ADP-Glo luminescence; shares compounds with Pf growth 48h; 65 compounds, 80% hits
Target sequence (Q9HAZ1 whole entry, looked up): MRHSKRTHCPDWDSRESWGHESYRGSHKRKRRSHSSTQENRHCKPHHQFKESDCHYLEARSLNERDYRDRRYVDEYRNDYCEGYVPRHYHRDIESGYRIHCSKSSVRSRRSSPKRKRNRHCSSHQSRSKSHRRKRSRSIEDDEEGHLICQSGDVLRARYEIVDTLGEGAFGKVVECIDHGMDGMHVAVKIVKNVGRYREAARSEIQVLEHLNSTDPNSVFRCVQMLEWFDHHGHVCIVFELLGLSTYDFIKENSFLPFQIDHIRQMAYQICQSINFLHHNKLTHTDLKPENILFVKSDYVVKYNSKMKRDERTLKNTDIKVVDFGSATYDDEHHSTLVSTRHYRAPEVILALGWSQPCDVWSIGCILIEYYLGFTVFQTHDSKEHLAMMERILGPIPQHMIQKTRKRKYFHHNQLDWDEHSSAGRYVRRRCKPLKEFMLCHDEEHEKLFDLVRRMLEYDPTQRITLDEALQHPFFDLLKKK
CLK4 ADP FP: Confirmation Assay for Inhibitors of CDC-like Kinase 4 (ADP-FP Assay). shares compounds with Pf growth 48h. recombinant Clk4, ADP Transcreener FP, RS peptide. Potency, µM (titrated, usually from 80 µM), without a hit: at the highest dose activity, negative = inhibition, usual class: inhibitors. 65 compounds, 70% hits
* marks the source's active call; other numbers are inactive results; u = inconclusive; x = not tested or not shown; [ ] = another dose, or the depositor's remark. Unless noted, calls follow the shape of the dose curve; as a rule, active = well fitted curve in the direction sought with a large enough effect; inconclusive = small, poorly fitted or top-dose-only effect, or another doubt; inactive = no such curve, though single readings can be large; an effect the other way counts as inactive or inconclusive.

SMILES | Pf growth 96h | Sm TGR block | HCV inhibitor | HCMV antiviral | Pf growth 48h | SARS PLP yeast | CLK4 cf ADPGlo | CLK4 ADP FP
O=C(Nc1ccnn1C1CCN(Cc2ccccc2OC(F)F)CC1)c1cccnc1 | u | -18.1% | -15.4% | -11.3 | u | 0.9% | x | x
O=[N+]([O-])c1cccc(-c2nc(NCc3ccccc3)c3ccccc3n2)c1 | 10.6% | 1.6% | u | 12.8 | u | -0.5% | x | x
CCc1ccccc1NC(=O)CN(C)S(=O)(=O)c1cccc2nsnc12 | x | -8.3% | x | -17.0 | x | x | x | x
Fc1cccc(CNc2ncnc3ccc(-c4cccnc4)cc23)c1 | 14.7µM* | -3.2% | x | x | u | -3.0% | 2.82µM* | 6.31µM*
CCc1nc2ccc(C(=O)Nc3ccc(NC(C)=O)cc3)cn2c1N(CCC(C)C)CCN(C)C | x | x | x | -4.4 | x | x | x | x
Cc1ncc(C[n+]2csc(CCOC(=O)C34CC5CC(CC(C5)C3)C4)c2C)c(N)n1 | 9.4% | -28.6%[57.1 µM] | -3.8% | -22.9 | -3.0% | 0.6% | x | x
Fc1cccc(CNc2ncnc3ccc(-c4ccccc4Cl)cc23)c1 | 2.08µM* | 2.7% | x | x | 5.86µM* | 0.0% | 7.94µM* | 10µM*
CCOC(=O)[C@@H]1CSCCS(=O)(=O)N1C(=O)[C@H](CCSC)NC(=O)OC(C)(C)C | x | x | x | 8.3 | x | x | x | x
c1csc(CNc2ncnc3ccc(-c4ccc5c(c4)OCO5)cc23)c1 | u | -0.7% | x | 16.5 | u | 1.2% | 0.0708µM* | 0.0447µM*
CC1CCN(C(=O)c2[nH]cnc2C(=O)N[C@@H](C)c2ccccc2)CC1 | 0.0% | -6.9% | u | -16.4 | 31.0% | -2.4% | x | x
Cc1csc(CNc2ncnc3ccc(-c4ccc5c(ccn5C)c4)cc23)c1 | 5.86µM* | -6.8% | x | x | 3.7µM* | -12.6% | 14.1µM* | 39.8µM*
Cc1cccc(CNc2ncnc3ccc(-c4ccc5c(c4)OCO5)cc23)c1 | 3.29µM* | 0.3% | x | u | 5.86µM* | -6.7% | 0.112µM* | 0.1µM*
Cc1cccc(-c2ccc3ncnc(NCc4cc(C)cs4)c3c2)c1 | 9.28µM* | 5.2% | x | x | 11.7µM* | 0.4% | 14.1µM* | u
Cc1cccc(NC(=O)C2CCC(CNS(=O)(=O)c3csc(C(N)=O)c3)CC2)c1C (configuration not stated) | x | 4.7% | x | 7.9 | x | x | x | x
COc1ccc(OC)c(CN2C(=O)CSCC2(C)C(=O)NC(C)C)c1 (configuration not stated) | x | x | x | -2.7 | x | x | x | x
c1csc(CNc2ncnc3ccc(-c4ccoc4)cc23)c1 | u | -23.4% | x | -91.7* | u | 1.9% | 0.224µM* | 0.251µM*
O=C(NCc1ccccc1)C(C1CC1)n1c(-c2cccs2)nc2ccccc21 (configuration not stated) | x | x | x | 13.5 | x | x | x | x
Cc1cccc(-c2ccc3ncnc(NCc4cccc(F)c4)c3c2)c1 | 1.31µM* | -15.7% | x | x | 0.0415µM* | -13.7% | 3.98µM* | 7.94µM*
Cc1cccc(CNc2ncnc3ccc(-c4ccccc4Cl)cc23)c1 | 1.47µM* | -12.0% | x | 2.5 | 5.22µM* | -17.2% | 7.94µM* | u
Cc1cccc(CNc2ncnc3ccc(-c4cccc(Cl)c4)cc23)c1 | 4.15µM* | -15.8% | x | x | 6.57µM* | 0.3% | 12.6µM* | u
